From PubChem BioAssay (NCI)
Compounds without any hit were thinned out: in the full panel of roughly 83,000, 20% have a hit.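 Each cell line was grown in a 96-well plate and treated with one concentration of compound for 48 hours. Values below 10 were considered active.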 Activity calls are given as the source filed them.

What follows are compounds tested on MDA-MB-468 breast (assay: NCI-60 one-dose screen, 48 h (100 = growth as untreated, 0 = no growth, -100 = all killed)). Conditions: 10 µM unless noted.
`C[C@H]1O[C@@H](O[C@H]2[C@@H](O)C[C@H](O[C@H]3[C@@H](O)C[C@H](O[C@H]4CC[C@]5(C)C6C[C@@H](O)[C@]7(C)[C@@H](C8=CC(=O)OC8)CC[C@]7(O)C6CC[C@@H]5C4)O[C@@H]3C)O[C@@H]2C)C[C@H](O)[C@@H]1O` (some centres undefined) was tested, and the growth was -61.7% (active). In the case of `CC(=O)c1cccc(Nc2ncnc3ccc(NC(=O)c4ccco4)cc23)c1`, the growth is reported as 60.2% (inactive). With `O=C(OCc1ccc2c(Cl)cc(Cl)c(O)c2n1)N1CCNCC1` the growth was 33.6% (inactive). `COc1ccccc1Nc1nnc(COc2ccc(CNC(=O)CCCC/C=C/C(C)C)cc2OC)o1` was tested, and the growth was 99.7% (inactive). `CC(=O)C1=C(O)C=C2Oc3c(C(=O)/C=C/c4cc(Cl)cc(Cl)c4)c(O)c(C)c(O)c3[C@]2(C)C1=O` was tested, and the growth was -41.7% (active). In the case of `CCN(CC)CCCC(C)NCCCNc1cccc2cccnc12` (centres undefined), the growth is reported as 90% (inactive). `N#Cc1cnc2ccc(-c3cnc4[nH]ncc4c3)cc2c1N1CCc2cc(F)c(Cl)cc21` was tested, and the growth was -19.8% (active). For `Cc1nc2cc(Nc3nc(Cl)nc(Nc4ccc(F)cc4)n3)ccc2n1Cc1ccccc1`, the growth was 76.2% (inactive). For `COc1ccc(/C=N/NC(=O)Cn2nnc3ccccc32)cc1`, the growth was 103% (inactive). For `Cc1cc(C(C)(C)C)cc(C)c1Br`, the growth was 113% (inactive). In the case of `N#Cc1c(-c2cccc(Cl)c2)cc(-c2cccc(Cl)c2)[nH]c1=O`, the growth is reported as 73.2% (inactive). `CN(C)c1cnccn1` was tested, and the growth was 56.1% (inactive). For `Cn1cc(-c2nnc(N)nc2-c2cn(C)c3ccc(F)cc23)c2cc(F)ccc21`, the growth was 99.8% (inactive). In the case of `COc1ccc(Cn2cc3c(c2-c2cc(OC)c(OC)c(OC)c2)CCCc2cnoc2-3)cc1N`, the growth is reported as 46.7% (inactive). `COc1ccc2c(c1)C(=O)c1c-2c(OCCN(C)C)nc2ccccc12` was tested, and the growth was 44.8% (inactive). In the case of `N[C@H]1CCC[C@@H]1NCCCCN1C(=O)c2cccc3cccc(c23)C1=O`, the growth is reported as 50.4% (inactive). With `CCOC(=O)C1=C(C)Nc2nc3ccccc3n2C1c1ccccc1` (centres undefined) the growth was 85.6% (inactive). In the case of `O=C(CSc1nc2sc3c(c2c(=O)n1-c1ccc(Cl)cc1)CCCC3)Nc1nc(-c2cccc(Br)c2)cs1`, the growth is reported as 65.1% (inactive). `COc1ccc(Nc2nn3c(-c4ccccc4)cc(-c4ccccc4)nc3c2C(N)=O)c(OC)c1` was tested, and the growth was 43.5% (inactive). With `CCN1CCN(CCNc2nccc(-c3c(-c4ccc(F)c(OC)c4)nc4sccn34)n2)S1(=O)=O` the growth was 80.1% (inactive). With `COc1ccc(Cn2cc3c(c2-c2ccc(OC)cc2)CCc2cnoc2-3)cc1` the growth was -7.25% (active). In the case of `CCOc1ccc(/C=N/Nc2cc(C)nc3ccc(Br)cc23)cc1`, the growth is reported as 65.2% (inactive). In the case of `CCCCc1nc(Cl)c(C2CC(c3ccc(Cl)cc3)=NN2c2cc(Cl)cc(Cl)c2)[nH]1` (centres undefined), the growth is reported as 88.3% (inactive). For `O=S(=O)(N=C1C(Cl)=C(Cl)C(=NS(=O)(=O)c2ccccc2)C(Cl)=C1Cl)c1ccccc1`, the growth was 70.3% (inactive).
